This note sets out measurements from PubChem BioAssay.

Where “and” joins values, the source holds several entries; their conditions need not be identical. Equal entries are not always repeated. The source holds several records for some structures; these can differ, active in one and inactive in another. Calls of active or inactive are those of the source. Unless noted, how the calls were made is not given here.

Test [1] is described as follows: kinase inhibitors against Plasmodium liver-stage infection, cell-based, known kinase inhibitor set, luminescence, hepatoma host viability (AID 624392).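 Further: infected cells incubated roughly two days before readout.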 Particulars: Plasmodium liver stage in hepatoma cells, luciferase luminescence, concentration not given here; liver cell % of control: measured here: host liver cell viability; parasite % of control: stronger effect = lower value.

Test [2] can be described thus: sensitizers of A549 cells to miR-34 induction, primary screen, imaging, A549 dox-inducible miR-34, nuclei and caspase counts (AID 1347080;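 active means compounds whose cell count with miR-34 switched on is under 0.7 times the count with it off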). To be noted: A549 miR-34 inducible, Hoechst nuclei count, 48 h.
The nature of test [3]: survival rescue of mitochondrial mutant cells in low glucose, primary screen, MELAS cybrids, Rieske KO mouse fibroblasts, CellTiter-Glo (AID 1508586;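 active means mean z-score across replicates of 1.96 or higher in either the MELAS or the Rieske mutant cell line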;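 further: z relative to plate mean and SD of compound and empty wells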).
A short description of test [4]: hESC survival regulators, cell-based (AID 493140).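 Further: cells exposed to compounds for four days before counting.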 Particulars: human embryonic stem cell survival screen; stronger effect = higher value.
Test [5] is described as follows: liver-stage malaria parasite growth inhibition, primary screen, cell-based, HepG2, luciferase luminescence, HepG2 viability (AID 624349; in the data active means parasite load remaining mostly below about 12%, no sharp cut-off; inactive means mostly above about 10%;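 further: 100% = mean of DMSO negative control wells on the same plate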). Particulars: P. berghei liver stage in HepG2, luciferase luminescence, concentration not given here; parasite load remaining: stronger effect = lower value; viability: measured here: HepG2 viability without parasites.
Test [6] deals with Mitogen-activated protein kinase 7 (Homo sapiens) (UniProt Q13164). The experiment in a line: ERK5 transactivation activators in reporter cells, primary screen, cell-based, HTS (AID 1508626;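 active means luciferase signal above three times the same-plate solvent-only control wells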;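 further: luciferase driven by Gal4-ERK5 fusion binding five Gal4 sites before minimal TATA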). Particulars: HeLa Gal4-ERK5 transactivation, 18 h, at 5 µM, stronger effect = higher value.
Test [7] addresses NAD(+) hydrolase SARM1 (Homo sapiens) (UniProt Q6SZW1). The experiment in a line: SARM1 TIR NADase inhibitors, cell lysate, NAD-Glo luminescence (AID 1508614;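 active means compound whose remaining NAD level is above about 45 nM, limit read from the data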). Particulars: SAM-TIR HEK293T lysate NADase, at 1 µM, stronger effect = higher value.
Setting [8] is: stronger effect = lower value, cell number ratio, induced over uninduced.
Setting [9] is: measured here: relative caspase fold change +Dox/-Dox.
The mark [10] stands for this setting: measured here: total cells with miR-34 induction, stronger effect = lower value.
The mark [11] stands for this setting: measured here: total cells without miR-34 induction.
The mark [12] stands for this setting: MELAS cybrid survival, CellTiter-Glo 48 h, stronger effect = higher value.
[13] abbreviates: Rieske KO mouse fibroblast survival, CellTiter-Glo 72 h.

NAD(+) hydrolase SARM1 (Homo sapiens), sequence (Q6SZW1 whole entry, looked up): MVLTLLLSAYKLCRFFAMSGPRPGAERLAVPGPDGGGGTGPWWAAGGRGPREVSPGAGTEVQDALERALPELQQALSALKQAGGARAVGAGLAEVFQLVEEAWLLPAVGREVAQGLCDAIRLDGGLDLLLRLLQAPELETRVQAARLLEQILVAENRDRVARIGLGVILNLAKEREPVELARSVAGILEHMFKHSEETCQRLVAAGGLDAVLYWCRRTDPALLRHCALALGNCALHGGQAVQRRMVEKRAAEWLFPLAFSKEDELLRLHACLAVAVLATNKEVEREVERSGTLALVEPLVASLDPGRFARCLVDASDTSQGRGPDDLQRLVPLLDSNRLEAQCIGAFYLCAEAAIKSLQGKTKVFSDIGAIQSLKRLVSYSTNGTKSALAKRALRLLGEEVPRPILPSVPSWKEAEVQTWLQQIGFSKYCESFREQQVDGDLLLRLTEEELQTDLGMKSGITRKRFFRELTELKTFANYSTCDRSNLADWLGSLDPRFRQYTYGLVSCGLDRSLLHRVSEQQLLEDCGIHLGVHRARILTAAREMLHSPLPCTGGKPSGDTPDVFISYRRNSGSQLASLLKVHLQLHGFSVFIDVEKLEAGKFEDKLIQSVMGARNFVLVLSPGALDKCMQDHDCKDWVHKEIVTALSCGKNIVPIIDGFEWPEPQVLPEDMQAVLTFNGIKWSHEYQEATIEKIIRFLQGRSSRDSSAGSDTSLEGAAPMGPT
Mitogen-activated protein kinase 7 (Homo sapiens), sequence (Q13164 whole entry, looked up, the tested form may be a part): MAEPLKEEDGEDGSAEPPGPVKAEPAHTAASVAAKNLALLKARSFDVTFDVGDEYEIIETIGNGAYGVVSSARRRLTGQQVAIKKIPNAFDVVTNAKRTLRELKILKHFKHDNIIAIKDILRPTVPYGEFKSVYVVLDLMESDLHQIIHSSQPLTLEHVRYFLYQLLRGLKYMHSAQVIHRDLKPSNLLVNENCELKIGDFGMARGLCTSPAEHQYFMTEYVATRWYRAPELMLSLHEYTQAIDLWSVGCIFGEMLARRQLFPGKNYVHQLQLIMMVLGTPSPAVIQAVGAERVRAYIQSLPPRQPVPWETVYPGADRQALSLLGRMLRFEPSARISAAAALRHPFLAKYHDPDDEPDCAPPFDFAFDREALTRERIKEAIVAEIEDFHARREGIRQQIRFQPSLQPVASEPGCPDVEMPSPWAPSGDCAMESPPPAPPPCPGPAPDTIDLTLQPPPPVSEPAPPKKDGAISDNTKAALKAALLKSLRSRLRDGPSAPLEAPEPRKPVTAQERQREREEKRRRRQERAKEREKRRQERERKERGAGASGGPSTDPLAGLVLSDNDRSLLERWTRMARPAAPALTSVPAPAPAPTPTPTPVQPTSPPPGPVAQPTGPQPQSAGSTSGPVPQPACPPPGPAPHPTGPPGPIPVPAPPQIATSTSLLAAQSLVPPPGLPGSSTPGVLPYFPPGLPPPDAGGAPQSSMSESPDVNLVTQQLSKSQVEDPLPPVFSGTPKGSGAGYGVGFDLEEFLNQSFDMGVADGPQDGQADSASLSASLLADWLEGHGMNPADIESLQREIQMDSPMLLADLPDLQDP

Regarding `Cc1[nH]c(C=C2C(=O)Nc3ccccc32)c(C)c1CCC(=O)O`, the liver cell % of control in test [1] was 515% and 322% and 191%. For the same molecule, the parasite % of control in test [1] was 51% (inactive) and 49.5% (inactive) and 54.8% (inactive). In addition, the fold change in test [2] (setting [8]) is 0.955 (inactive); in test [2] (setting [9]) it was 0.799. Further, the cell count in test [2] (setting [10]) was 7040; in test [2] (setting [11]), 7360. The figures for the z-score in test [3] (setting [12]) and in test [3] (setting [13]) were -0.288 (inactive) and 0.507, respectively.

On to `COc1ccc(-c2ccc3c(N4CCOCC4)nc(N4CC(C)OC(C)C4)nc3n2)cc1CO` (centres undefined), for which the liver cell % of control in test [1] was 228% and 225% and 144%. Also, the parasite % of control in test [1] was 168% (inactive) and 180% (inactive) and 510% (inactive). Moreover, the fold change in test [2] (setting [8]) is 1.04 (inactive); in test [2] (setting [9]), 0.95. The cell count in test [2] (setting [10]) was 2720; in test [2] (setting [11]) it was 2620. The z-score was 3.15 (active) in test [3] (setting [12]) and -0.466 in test [3] (setting [13]).

Consider `O=C1NC(=O)C(=Cc2cccc(C(F)(F)F)c2)S1`, for which the liver cell % of control in test [1] was 81.5% and 80.8% and 97.3%. Besides, the parasite % of control in test [1] is 0.631% (inactive) and 2.17% (inactive) and 7.31% (inactive). Besides, the fold change was 0.809 (inactive) in test [2] (setting [8]) and 0.469 in test [2] (setting [9]). For the same molecule, the cell count is 7740 in test [2] (setting [10]) and 9570 in test [2] (setting [11]). Further, the z-score in test [3] (setting [12]) was -0.352 (inactive); in test [3] (setting [13]) it was 0.482.

As for `Cc1ccc([N+](=O)[O-])cc1S(=O)(=O)N(C)N=Cc1cnc2ccc(Br)cn12`, the liver cell % of control in test [1] is 52.2% and 52.1% and 55.5%. Moreover, in test [1], the parasite % of control is 4.51% (inactive) and 2.82% (inactive) and 2.1% (active). Also, the results for the fold change in test [2] (setting [8]) and in test [2] (setting [9]) were 0.935 (inactive) and 0.896, respectively. For the same molecule, the cell count was 837 in test [2] (setting [10]) and 896 in test [2] (setting [11]). Moreover, the z-score in test [3] (setting [12]) is -0.394 (inactive); in test [3] (setting [13]), -2.82.

As for `C=N[C@@H](C(=O)N[C@@H]1C(=O)N2[C@@H]1SC(C)(C)[C@@H]2C(=O)O)c1ccccc1`, the survival in test [4] was 22.6 (inactive). Also, the parasite load remaining in test [5] is 47.6% (inactive) and 102% (inactive). The viability in test [5] is 47.2% and 93.5%. The fold change in test [2] (setting [8]) was 0.849 (inactive); in test [2] (setting [9]), 1.16. Besides, the cell count in test [2] (setting [10]) turned out to be 8000; in test [2] (setting [11]), 9420. The luciferase signal in test [6] is 80 AU (inactive).

Take `CCn1c(-c2nonc2N)nc2c(C#CC(C)(C)O)ncc(OCC3CCCNC3)c21` (centres undefined): the liver cell % of control in test [1] was 56.6% and 72.4% and 90.5%. In addition, in test [1], the parasite % of control is 1.73% (inactive) and 5.98% (inactive) and 27.8% (inactive). Also, the fold change in test [2] (setting [8]) was 0.949 (inactive); in test [2] (setting [9]), 0.738. Besides, the cell count in test [2] (setting [10]) came to 6620; in test [2] (setting [11]) it was 6980. For the same molecule, the results for the z-score in test [3] (setting [12]) and in test [3] (setting [13]) were -0.704 (inactive) and 0.217, respectively.

Consider `C[C@H](Cn1cnc2c(N)ncnc21)OCP(=O)(O)O`, for which the fold change in test [2] (setting [8]) was 0.942 (inactive); in test [2] (setting [9]) it was 0.901. In addition, the values for the cell count in test [2] (setting [10]) and in test [2] (setting [11]) were 9100 and 9660, respectively. The remaining NAD in test [7] was 10 nM (inactive).

On to `CC(C)CCN1c2nc(Nc3cc(F)c(O)c(F)c3)ncc2N(C)C(=O)C1C` (centres undefined), for which the liver cell % of control in test [1] is 87.7% and 90.4% and 106%. Moreover, the parasite % of control in test [1] is 35.4% (inactive) and 66.2% (inactive) and 39.4% (inactive). Also, the fold change is 1.05 (inactive) in test [2] (setting [8]) and 0.299 in test [2] (setting [9]). Moreover, the cell count is 2560 in test [2] (setting [10]) and 2450 in test [2] (setting [11]). For the same molecule, the values for the z-score in test [3] (setting [12]) and in test [3] (setting [13]) were 0.0608 (inactive) and -0.296, respectively.

In the case of `Cc1ccccc1-n1c(Cn2nc(-c3cccc(O)c3)c3c(N)ncnc32)nc2cccc(C)c2c1=O`, the liver cell % of control in test [1] is 93.6% and 86.4% and 105%. The parasite % of control in test [1] was 34.6% (inactive) and 44.4% (inactive) and 71.3% (inactive). Further, the figures for the fold change in test [2] (setting [8]) and in test [2] (setting [9]) were 0.979 (inactive) and 0.801, respectively. For the same molecule, the cell count in test [2] (setting [10]) came out at 7710; in test [2] (setting [11]) it was 7880. Besides, the z-score in test [3] (setting [12]) was -0.245 (inactive); in test [3] (setting [13]), -0.436.

Broadly, the viability is the share of living cells, or the viability signal relative to a control.
